HT1080-NT tox: qHTS for induction of synthetic lethality in tumor cells producing 2HG: qHTS for the HT-1080-NT fibrosarcoma cell line | HT-1080-NT fibrosarcoma viability, CellTiter-Glo ATP luminescence, 48 h | Potency, µM (titrated, usually from 46.1 µM), for the others: at the top dose activity, negative = less viability, actives largely listed as cytotoxic | actives 1.6% (n = 360,000) | AID 686970, 2013;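 further: NT is the 2HG producing partner of a matched IDH1 knockdown line; potency means the concentration at half of the fitted maximal effect; 0% = DMSO-treated cells and -100% = media-only wells without cells; nearly all actives have a fitted effect of over 55% in size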
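Viability by CellTiter-Glo luminescence after 48 h compound exposure at 37C of HT-1080-NT cells (750/well, RPMI, 5% FBS). % activity scaled between DMSO wells and medium-only wells, then curve-fitted and categorized by curve class.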
IL1B secr inh: qHTS for Inhibitors of Inflammasome Signaling: IL-1-beta AlphaLISA Primary Screen. THP-1 LPS/ATP IL-1B secretion, AlphaLISA, 16 h; stronger effect = lower value. activity change, % at 57.5 µM. actives 4.7% (n = 360,000). AID 743279, 2014; in the data active means activity change below about -50%; inconclusive means mostly about -30% to -49%
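THP-1 cells pretreated 1 hr with compounds (up to 57.5 uM final), then stimulated with LPS (250 ng/mL final) plus ATP (1.25 mM final); secreted IL-1B measured by AlphaLISA after 16 hr, decreased signal indicating inhibition.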
DT40 TDP1 no CPT: qHTS for Inhibitors of human tyrosyl-DNA phosphodiesterase 1 (TDP1): qHTS in cells in absence of CPT | DT40 Tdp1-/- hTDP1 cells, no CPT, ATP luminescence, 48 h | Potency, µM (series often up to 46.2 µM), for inactives: at the highest dose activity change, negative = growth inhibition, actives largely listed as inhibitors | actives 15% (n = 420,000); further: potency means the concentration at half of the fitted maximal effect; nearly all actives have a fitted effect of over 55% in size
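DT40 Tdp1-/-;hTDP1 cells, no CPT (DMSO vehicle only), 400 cells/well; compounds pin-transferred; ≥48 hr, 37 °C; CellTiter-Glo 30 min RT dark, luminescence read.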
TDP1 cell CPT: qHTS for Inhibitors of human tyrosyl-DNA phosphodiesterase 1 (TDP1): qHTS in cells in presence of CPT. chicken DT40 Tdp1-/-;hTDP1 cells + 20 nM CPT, ATP luminescence, 48 h. Potency, µM (series often up to 46.2 µM), for inactives: at the highest dose activity change, negative = growth inhibition, actives largely listed as inhibitors. actives 12% (n = 420,000). AID 686979, 2013; further: potency means the concentration at half of the fitted maximal effect; nearly all actives have a fitted effect of over 55% in size
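Chicken DT40 Tdp1-/- cells complemented with human TDP1, 400 cells/well, exposed to compounds plus 20 nM camptothecin for at least 48 h at 37 C; viability read as ATP content by CellTiter-Glo luminescence.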
HT1080 IDH1KD tx: qHTS for induction of synthetic lethality in tumor cells producing 2HG: qHTS for the HT-1080-IDH1KD cell line; AID 686971, 2013; actives 2% (n = 360,000); Potency, µM (doses to about 46.1 µM), inactives show at the top dose activity, negative = toxicity, hits mostly cytotoxic; HT-1080 IDH1 knockdown viability, ATP luminescence, 48 h;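 further: potency means the concentration at half of the fitted maximal effect; 0% = DMSO wells and -100% = cell-free medium wells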
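Assay cells: HT-1080 with IDH1 knockdown, 750 per well, RPMI/5% FBS. Exposure: 48 h at 37 °C following 2 h pre-incubation. Read: CellTiter-Glo luminescence; fitted concentration-response, curve class assigned.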
* hit, by the source's call; ? = inconclusive; nt = not tested or not shown; [ ] = another dose, or the depositor's remark. In the library only some 19% were active in any assay of this set; here they are far more common. Unless noted, the call rests on the fitted dose curve; in most records, active means well fitted curve in the direction sought with a large enough effect; inconclusive means small, poorly fitted or top-dose-only effect, or another doubt; inactive means no such curve, though single readings can be large; an effect the other way counts as inactive or inconclusive. Unless noted, on the % scale 0 is the no-effect control and ±100 the full control effect.

SMILES	HT1080-NT tox	IL1B secr inh	DT40 TDP1 no CPT	TDP1 cell CPT	HT1080 IDH1KD tx
O=C(Nc1ccc(N2CCN(C(=O)c3ccc(Cl)cc3)CC2)cc1)c1cccnc1	3%	?	?	?	5%
Cc1ccc(NC(=S)NCC2CCN(C(C)c3ccccc3)C2)cc1 (centres undefined)	-28%	?	16µM*	21µM*	-3%
COc1ccc(C(=O)N2c3nc(-c4ccco4)nn3C3(CCCCC3)[C@@H]3CCCC[C@@H]32)cc1OC	nt	nt	?	16µM*	nt
COc1ccc(Nc2nc(N)nc(CN3CCN(c4ccc(F)cc4)CC3)n2)cc1	-17%	?	15µM*	?	-2%
CCOc1ccc(CCNC(=O)c2ccc(Cn3c(=O)c4cccn4c4cccnc43)cc2)cc1	nt	nt	21µM*	13µM*	nt
COc1ccc(NC(=O)c2oc3ccccc3c2NC(=O)c2cccc(F)c2)c(OC)c1	nt	nt	-14%	0%	nt
O=S(=O)(c1ccccc1)N1CCC2(CC1)OCCN2S(=O)(=O)c1cccs1	-2%	13	21µM*	?	-7%
Brc1ccc(CSc2nnc(-c3cnccn3)n2Cc2ccco2)cc1	5%	6	15µM*	?	0%
CC(C)NS(=O)(=O)c1ccc(NC(=S)NC(=O)c2ccc(-c3ccccc3)cc2)cc1	?	27	14µM*	11µM*	-28%
Cc1ccc(C)c(C(=O)OCC(=O)N(C)c2ccccc2)c1	19%	7	-24%	25%	19%
O=C1/C(=C/c2ccc(O)c(O)c2)SC(=S)N1Nc1ccccc1	?	-62*	?	?	?
CC(C)c1[nH]nc2c1C(c1cccs1)C(C#N)=C(N)O2 (centres undefined)	?	-86*	?	?	-19%
CCc1ccc(OCCOCC(O)CNC2CCCC2)cc1 (centres undefined)	-28%	-3	?	?	-11%
CC1=NN(C(N)=S)C(=O)C1N=Nc1ccc(C)c(Br)c1 (centres undefined)	-2%	12	16µM*	13µM*	-13%
COc1ccc(NC(=O)NCc2ccco2)c(OC)c1	19%	1	?	?	24%
CNc1cc(-c2ccc(OC)c(OC)c2)ncn1	-15%	15	-26%	?	?
CS(=O)(=O)c1ccccc1C(=O)N(CCc1ccccc1)Cc1ccccc1	-6%	0	-29%	-19%	-7%
Cc1ccccc1S(=O)(=O)NCc1ccc(N2CCN(C)CC2)cc1	?	16	?	?	14%
Cc1cccc(CSc2nnc(CCCCCNC(=O)OC(C)(C)C)o2)c1	-4%	15	16µM*	?	-24%
Cc1ccc(S(=O)(=O)NCCc2csc(-c3cccc(F)c3)n2)cc1	nt	nt	15µM*	21µM*	nt
CC(=O)N1CCN(C(=S)c2ccc(N(C)C)cc2)CC1	6%	-9	-1%	-14%	7%[9.24 µM]
O=S(=O)(NN1CCOCC1)c1ccc(Br)cc1	22%	-3	6%	?	10%
S=C(NCCCc1cnc[nH]1)NCCCN(CCc1ccccc1)c1ccc(Br)cn1	nt	nt	8.9µM*	10µM*	nt
COC(=O)c1sc(NC(=O)c2c(C)noc2C)nc1C	0%	-21	4%	5%	3%
CCOc1ccc(-c2n[nH]c(C)c2-c2ccccc2OC)c(O)c1	?	-55*	?	13µM*	?
SMILES	HT1080-NT tox	IL1B secr inh	DT40 TDP1 no CPT	TDP1 cell CPT	HT1080 IDH1KD tx
COc1ccc(NC(=O)CSc2nnc(NC(=O)Nc3ccc(OC)cc3)s2)cc1	nt	nt	-1%	-15%	nt
CC(=O)Nc1ccc(C(F)(F)F)cc1Cl	2%	7	-3%	17%	-10%
COc1cccc(-c2cncnc2NCc2cccc(C)c2)c1	nt	nt	23µM*	?	nt
Cc1occc1C(=O)N/N=C/c1cccnc1	-4%	13	-15%	-14%	-16%
N#C/C(=C\c1c(Oc2ccc(Br)cc2)nc2ccccn2c1=O)c1nc2ccccc2s1	nt	nt	16µM*	-73%	nt
CS(=O)(=O)N1CCC2(CCN(Cc3ccc(C#N)cc3)CC2)CC1	nt	nt	-23%	7%	nt
O=C1CS(=O)(=O)C2(C(=O)N(Cc3ccccc3)c3ccccc32)N1c1ccc(F)c(Cl)c1 (centres undefined)	nt	nt	?	-29%	nt
O=S(=O)(Nc1ccc(Br)cn1)c1ccc(Cl)s1	-6%	30	20%	-15%	0%
Cc1cc(C)cc(Cn2c3ccc(NC(=S)NC4CCCCC4)cc3c(=O)n2C)c1	-15%	-15	?	23µM*	1%
OCCNCc1cc(Br)ccc1OCc1ccc(Cl)cc1	-1%	?	29µM*	21µM*	2%
CC(C)(C)N1C(=O)c2ccc(C(=O)NCc3ccco3)cc2C1=O	2%	-58*	?	-28%	-2%
CN(C)Cc1cc(C(C)(C)c2cc(CN(C)C)c(O)c(CN(C)C)c2)cc(CN(C)C)c1O	-8%	-62*	-15%	-10%	-13%
Cc1ccc(C)c(Nc2nc3ccccc3n3cnnc23)c1	1%	28	?	2%	7%
CCc1nnc(NC(=O)CN2CCN(Cc3ccc(C)cc3)CC2)s1	0%	-1	-2%	-9%	0%
CC(=C\C(=O)O)/C(=C/c1ccc(C)o1)C(=O)O	0%	3	21µM*	15µM*	-17%
COc1ccccc1/C=C/CN1CCCC(CCC(=O)NCc2ccc(F)c(F)c2)C1 (centres undefined)	?	-74*	?	?	?
Cc1cc(C)cc(C(=O)NC(CC(N)=O)c2ccc(N3CCC(Br)CC3)c([N+](=O)[O-])c2)c1 (centres undefined)	17%	1	?	?	6%
C/C(=N\NC(=O)c1ccccc1)c1ccc(C)c([N+](=O)[O-])c1	2%	2	?	?	-6%
